Source: the supplement of paper PMC11732987, “Enantioselective OTUD7B fragment discovery through chemoproteomics screening and high-throughput optimisation” (Communications Chemistry, 2025)
A number with no mark means an inactive call.

Key:
Experiment in all cases: log2 ratio of Biotin-Ahx-Ub-VS probe labelling (fragment/DMSO); higher = less target engagement (more negative = stronger competition), active = hit call of the paper (q ≤ 0.05, log2 ratio ≤ -1)
Conditions in all cases: compound concentration: 200 uM; treatment time: 3 h
USP19 = molecular target: T1, USP19 (UniProt O94966)
T1 sequence (whole entry): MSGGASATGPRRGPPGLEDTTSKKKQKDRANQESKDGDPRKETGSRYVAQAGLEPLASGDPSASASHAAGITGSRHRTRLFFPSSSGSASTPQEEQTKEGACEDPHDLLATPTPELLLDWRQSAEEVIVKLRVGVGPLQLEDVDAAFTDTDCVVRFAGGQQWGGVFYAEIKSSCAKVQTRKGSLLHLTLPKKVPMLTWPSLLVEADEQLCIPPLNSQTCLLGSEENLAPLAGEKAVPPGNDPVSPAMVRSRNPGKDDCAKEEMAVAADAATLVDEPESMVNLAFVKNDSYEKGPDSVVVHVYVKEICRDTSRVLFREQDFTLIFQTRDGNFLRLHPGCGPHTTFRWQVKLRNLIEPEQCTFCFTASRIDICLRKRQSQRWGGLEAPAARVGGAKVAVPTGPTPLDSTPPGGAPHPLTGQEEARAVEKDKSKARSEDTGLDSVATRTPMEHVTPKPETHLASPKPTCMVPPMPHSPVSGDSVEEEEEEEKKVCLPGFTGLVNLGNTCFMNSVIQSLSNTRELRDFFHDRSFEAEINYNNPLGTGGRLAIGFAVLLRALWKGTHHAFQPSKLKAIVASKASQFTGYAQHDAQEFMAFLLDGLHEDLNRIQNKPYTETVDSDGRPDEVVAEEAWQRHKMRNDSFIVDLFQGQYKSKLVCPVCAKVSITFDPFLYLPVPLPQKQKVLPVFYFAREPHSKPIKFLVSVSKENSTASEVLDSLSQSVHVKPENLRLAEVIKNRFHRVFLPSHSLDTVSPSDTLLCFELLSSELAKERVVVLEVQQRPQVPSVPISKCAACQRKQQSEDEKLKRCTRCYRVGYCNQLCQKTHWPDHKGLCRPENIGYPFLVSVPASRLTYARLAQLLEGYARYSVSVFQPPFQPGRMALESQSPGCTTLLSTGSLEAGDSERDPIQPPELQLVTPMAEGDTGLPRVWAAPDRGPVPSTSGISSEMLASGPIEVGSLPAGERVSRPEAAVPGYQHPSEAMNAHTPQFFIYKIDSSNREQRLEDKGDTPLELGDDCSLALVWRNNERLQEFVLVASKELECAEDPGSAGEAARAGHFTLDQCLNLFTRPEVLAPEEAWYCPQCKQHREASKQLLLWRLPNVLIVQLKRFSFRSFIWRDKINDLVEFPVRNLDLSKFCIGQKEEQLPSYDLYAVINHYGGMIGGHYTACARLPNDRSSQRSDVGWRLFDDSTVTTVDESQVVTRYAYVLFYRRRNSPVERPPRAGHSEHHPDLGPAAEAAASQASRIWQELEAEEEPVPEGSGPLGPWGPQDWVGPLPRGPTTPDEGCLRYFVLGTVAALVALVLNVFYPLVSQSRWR
Summary of the method: (§1)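 The table lists average log2 ratios of fragment over vehicle, from an unpaired t-test on global-median-normalised Spectronaut label-free quantities. Proteins with ≥2 unique peptides were used. Samples were HEK293T lysate (495 µg) treated in triplicate with fragment at 200 µM or vehicle for 3 h, then with Biotin-Ahx-Ub-VS (0.5 µM final) for 1 h, with labelled DUBs NeutrAvidin-enriched and run by diaPASEF LC-MS/MS.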

USP22 = molecular target: T2, USP22 (UniProt Q9UPT9)
T2 sequence (whole entry): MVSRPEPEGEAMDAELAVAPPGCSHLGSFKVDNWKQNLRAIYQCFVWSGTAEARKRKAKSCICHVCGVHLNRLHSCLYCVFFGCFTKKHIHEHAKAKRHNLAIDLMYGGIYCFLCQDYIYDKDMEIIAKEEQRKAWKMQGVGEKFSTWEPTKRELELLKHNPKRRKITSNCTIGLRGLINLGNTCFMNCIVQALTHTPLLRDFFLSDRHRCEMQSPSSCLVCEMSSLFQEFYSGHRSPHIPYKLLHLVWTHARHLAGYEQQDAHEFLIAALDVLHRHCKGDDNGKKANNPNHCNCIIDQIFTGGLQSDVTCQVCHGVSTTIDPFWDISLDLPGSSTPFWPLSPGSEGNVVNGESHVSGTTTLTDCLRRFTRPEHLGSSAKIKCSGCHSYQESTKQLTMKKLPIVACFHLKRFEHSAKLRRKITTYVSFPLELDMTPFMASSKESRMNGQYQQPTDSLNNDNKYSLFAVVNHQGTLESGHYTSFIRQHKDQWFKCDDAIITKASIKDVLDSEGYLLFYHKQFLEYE
Summary of the method: as §1

USP24 = USP24 (UniProt Q9UPU5)
Summary of the method: as §1

USP25 = molecular target: T3, USP25 (UniProt Q9UHP3)
T3 sequence (whole entry): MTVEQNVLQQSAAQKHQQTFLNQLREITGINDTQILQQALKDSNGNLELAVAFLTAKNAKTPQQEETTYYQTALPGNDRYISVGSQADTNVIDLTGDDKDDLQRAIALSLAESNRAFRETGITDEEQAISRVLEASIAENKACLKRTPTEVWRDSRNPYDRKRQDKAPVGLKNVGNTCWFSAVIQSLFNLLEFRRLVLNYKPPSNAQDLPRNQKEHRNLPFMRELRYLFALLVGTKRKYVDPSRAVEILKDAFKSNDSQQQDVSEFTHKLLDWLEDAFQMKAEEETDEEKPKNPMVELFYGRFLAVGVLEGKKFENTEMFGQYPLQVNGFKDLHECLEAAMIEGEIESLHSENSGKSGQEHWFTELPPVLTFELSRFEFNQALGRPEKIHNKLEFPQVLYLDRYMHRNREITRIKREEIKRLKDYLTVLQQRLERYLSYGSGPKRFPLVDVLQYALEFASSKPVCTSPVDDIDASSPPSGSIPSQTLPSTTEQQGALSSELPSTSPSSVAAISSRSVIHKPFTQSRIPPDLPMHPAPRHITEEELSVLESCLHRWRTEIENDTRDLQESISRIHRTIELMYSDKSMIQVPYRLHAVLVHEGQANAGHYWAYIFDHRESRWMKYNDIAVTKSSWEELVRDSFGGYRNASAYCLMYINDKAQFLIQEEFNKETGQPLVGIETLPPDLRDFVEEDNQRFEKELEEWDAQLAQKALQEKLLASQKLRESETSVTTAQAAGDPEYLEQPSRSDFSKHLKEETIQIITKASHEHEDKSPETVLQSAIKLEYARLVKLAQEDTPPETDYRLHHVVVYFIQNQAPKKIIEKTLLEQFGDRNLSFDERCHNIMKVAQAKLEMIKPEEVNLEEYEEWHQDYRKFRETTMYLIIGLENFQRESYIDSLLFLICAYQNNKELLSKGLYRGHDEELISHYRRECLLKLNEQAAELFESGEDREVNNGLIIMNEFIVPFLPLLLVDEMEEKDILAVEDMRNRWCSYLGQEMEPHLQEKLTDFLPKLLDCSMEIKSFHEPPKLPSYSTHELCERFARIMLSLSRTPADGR
Summary of the method: as §1

USP28 = molecular target: T4, USP28 (UniProt Q96RU2)
T4 sequence (whole entry): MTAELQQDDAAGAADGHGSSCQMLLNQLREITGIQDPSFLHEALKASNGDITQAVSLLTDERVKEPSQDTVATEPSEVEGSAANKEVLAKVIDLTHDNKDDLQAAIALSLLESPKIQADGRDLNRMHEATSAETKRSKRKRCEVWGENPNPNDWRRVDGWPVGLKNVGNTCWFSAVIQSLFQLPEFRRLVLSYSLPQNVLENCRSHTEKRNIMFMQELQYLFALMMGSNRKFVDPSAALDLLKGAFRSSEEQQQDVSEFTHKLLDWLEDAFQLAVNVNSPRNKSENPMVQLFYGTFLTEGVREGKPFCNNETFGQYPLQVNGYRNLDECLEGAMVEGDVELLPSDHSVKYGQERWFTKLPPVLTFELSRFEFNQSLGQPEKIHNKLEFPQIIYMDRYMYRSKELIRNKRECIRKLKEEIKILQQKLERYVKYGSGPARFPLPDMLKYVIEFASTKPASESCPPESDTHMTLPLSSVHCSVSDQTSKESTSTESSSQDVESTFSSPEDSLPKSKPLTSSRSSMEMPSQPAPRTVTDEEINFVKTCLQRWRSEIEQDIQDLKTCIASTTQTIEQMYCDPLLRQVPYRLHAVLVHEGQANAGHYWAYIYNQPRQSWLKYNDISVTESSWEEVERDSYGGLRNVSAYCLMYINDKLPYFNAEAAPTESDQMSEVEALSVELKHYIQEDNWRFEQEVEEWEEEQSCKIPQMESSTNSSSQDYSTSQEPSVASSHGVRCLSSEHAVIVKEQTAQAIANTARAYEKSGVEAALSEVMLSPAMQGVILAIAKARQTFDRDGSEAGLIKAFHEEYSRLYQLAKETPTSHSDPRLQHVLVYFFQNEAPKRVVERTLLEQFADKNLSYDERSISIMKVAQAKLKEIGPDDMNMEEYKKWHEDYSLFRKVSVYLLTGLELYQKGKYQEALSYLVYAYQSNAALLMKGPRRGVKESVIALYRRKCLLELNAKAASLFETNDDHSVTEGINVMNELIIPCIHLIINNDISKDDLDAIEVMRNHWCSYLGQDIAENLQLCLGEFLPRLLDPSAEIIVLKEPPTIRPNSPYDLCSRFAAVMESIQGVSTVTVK
Summary of the method: as §1

Sequence of USP24 (Q9UPU5 whole entry): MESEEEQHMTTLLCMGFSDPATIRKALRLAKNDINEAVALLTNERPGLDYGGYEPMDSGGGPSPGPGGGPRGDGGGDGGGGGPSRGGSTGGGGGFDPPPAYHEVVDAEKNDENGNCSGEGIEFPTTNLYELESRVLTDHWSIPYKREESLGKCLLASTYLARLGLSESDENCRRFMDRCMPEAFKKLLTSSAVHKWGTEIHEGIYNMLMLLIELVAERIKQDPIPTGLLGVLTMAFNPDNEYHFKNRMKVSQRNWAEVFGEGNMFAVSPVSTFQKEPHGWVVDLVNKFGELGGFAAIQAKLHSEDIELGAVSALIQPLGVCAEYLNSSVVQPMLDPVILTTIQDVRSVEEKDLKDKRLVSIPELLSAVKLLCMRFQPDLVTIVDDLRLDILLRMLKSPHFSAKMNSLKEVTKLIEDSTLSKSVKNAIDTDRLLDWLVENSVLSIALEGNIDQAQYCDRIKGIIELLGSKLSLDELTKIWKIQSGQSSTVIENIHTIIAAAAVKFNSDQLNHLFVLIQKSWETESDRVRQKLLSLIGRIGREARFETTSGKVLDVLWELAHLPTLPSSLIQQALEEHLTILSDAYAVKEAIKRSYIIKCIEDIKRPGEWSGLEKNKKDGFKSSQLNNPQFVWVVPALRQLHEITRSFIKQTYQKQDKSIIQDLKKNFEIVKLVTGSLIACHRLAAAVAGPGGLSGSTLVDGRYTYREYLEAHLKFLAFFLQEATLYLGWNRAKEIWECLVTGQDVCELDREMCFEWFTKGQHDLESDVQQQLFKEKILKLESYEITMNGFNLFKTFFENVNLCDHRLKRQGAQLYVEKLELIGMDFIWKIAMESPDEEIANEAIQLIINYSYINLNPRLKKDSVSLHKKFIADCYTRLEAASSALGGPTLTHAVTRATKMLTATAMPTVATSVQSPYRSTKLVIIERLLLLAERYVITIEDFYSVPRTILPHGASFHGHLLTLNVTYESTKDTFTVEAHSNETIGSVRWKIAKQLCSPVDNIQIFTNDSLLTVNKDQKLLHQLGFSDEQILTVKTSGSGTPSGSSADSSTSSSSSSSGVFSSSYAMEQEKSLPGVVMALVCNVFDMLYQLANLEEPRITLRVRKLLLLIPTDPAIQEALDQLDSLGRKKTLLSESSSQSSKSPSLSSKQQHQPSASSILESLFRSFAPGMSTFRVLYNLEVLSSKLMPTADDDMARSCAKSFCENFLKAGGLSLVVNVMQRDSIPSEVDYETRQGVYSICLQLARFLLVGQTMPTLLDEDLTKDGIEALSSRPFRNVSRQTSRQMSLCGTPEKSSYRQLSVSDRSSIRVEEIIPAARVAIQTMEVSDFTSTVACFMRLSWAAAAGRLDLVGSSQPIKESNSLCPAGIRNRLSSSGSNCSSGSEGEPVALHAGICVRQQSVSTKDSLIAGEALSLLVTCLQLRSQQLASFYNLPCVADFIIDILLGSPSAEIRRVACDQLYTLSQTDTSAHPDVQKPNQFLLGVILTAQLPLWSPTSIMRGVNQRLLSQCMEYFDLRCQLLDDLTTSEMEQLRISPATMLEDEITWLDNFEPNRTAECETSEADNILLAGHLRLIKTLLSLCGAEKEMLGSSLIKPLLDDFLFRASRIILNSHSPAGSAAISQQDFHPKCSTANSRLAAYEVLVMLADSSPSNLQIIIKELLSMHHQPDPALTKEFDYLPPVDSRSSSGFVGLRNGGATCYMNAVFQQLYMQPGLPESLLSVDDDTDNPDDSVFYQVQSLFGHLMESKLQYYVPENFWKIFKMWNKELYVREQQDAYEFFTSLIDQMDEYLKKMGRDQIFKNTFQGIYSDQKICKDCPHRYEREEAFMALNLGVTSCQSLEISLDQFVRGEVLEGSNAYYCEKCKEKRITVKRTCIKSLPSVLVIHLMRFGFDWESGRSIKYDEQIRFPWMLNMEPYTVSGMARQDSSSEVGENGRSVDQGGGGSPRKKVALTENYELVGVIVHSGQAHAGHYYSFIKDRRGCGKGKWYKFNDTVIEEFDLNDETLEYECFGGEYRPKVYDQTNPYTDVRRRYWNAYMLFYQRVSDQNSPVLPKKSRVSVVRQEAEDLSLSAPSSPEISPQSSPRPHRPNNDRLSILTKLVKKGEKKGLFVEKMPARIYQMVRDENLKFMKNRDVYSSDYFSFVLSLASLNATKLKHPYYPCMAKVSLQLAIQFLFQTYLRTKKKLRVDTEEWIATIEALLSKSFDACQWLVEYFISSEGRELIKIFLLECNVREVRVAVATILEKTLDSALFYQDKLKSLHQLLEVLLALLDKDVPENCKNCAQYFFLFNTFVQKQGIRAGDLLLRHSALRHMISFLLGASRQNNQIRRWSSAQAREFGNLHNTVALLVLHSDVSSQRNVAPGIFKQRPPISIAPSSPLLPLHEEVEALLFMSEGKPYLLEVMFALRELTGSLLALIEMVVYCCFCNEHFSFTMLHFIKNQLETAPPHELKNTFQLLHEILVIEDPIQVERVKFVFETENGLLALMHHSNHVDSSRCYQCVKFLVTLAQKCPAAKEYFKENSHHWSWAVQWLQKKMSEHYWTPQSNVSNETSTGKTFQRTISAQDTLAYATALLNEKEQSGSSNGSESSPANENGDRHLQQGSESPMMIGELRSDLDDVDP

## CC1CN(c2ccc(NC(=O)CCl)cc2)CC(C)O1 (stereo not given)
USP19
  log2 ratio of Biotin-Ahx-Ub-VS probe labelling: -0.126
USP22
  log2 ratio of Biotin-Ahx-Ub-VS probe labelling: -0.32
USP24
  log2 ratio of Biotin-Ahx-Ub-VS probe labelling: -0.205
USP25
  log2 ratio of Biotin-Ahx-Ub-VS probe labelling: -1.58 (active)
USP28
  log2 ratio of Biotin-Ahx-Ub-VS probe labelling: -1.57 (active)
